PubChem BioAssay (NCI)
Compounds without any hit were thinned out: in the full panel of roughly 83,000, 20% have a hit.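 Single-dose data. Exposure time 48 hours. Values below 10 considered active.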 A number with no mark means an inactive call. The source made the active and inactive calls.

Legend:
Assay in all cases: NCI-60 one-dose screen, 48 h (100 = growth as untreated, 0 = no growth, -100 = all killed)
Conditions in all cases: 10 µM unless noted
NCI-H23 lung = system: NCI-H23 lung
NCI-H226 lung = system: NCI-H226 lung
NCI-H322M lung = system: NCI-H322M lung
HOP-62 NSCLC = system: HOP-62 NSCLC
NCI-H460 lung = system: NCI-H460 lung
HOP-92 NSCLC = system: HOP-92 NSCLC
NCI-H522 lung = system: NCI-H522 lung
786-0 renal = system: 786-0 renal
DU-145 prostate = system: DU-145 prostate
K-562 leukemia = system: K-562 leukemia
MALME-3M melanoma = system: MALME-3M melanoma
MDA-MB-231 breast = system: MDA-MB-231 breast
RXF 393 renal = system: RXF 393 renal
SF-268 CNS = system: SF-268 CNS
SF-295 CNS = system: SF-295 CNS
SF-539 CNS = system: SF-539 CNS
UACC-257 melanoma = system: UACC-257 melanoma
M14 melanoma = system: M14 melanoma
A549/ATCC NSCLC = system: A549/ATCC NSCLC
COLO 205 colon = system: COLO 205 colon

SMILES | growth (NCI-H23 lung) [%] | growth (NCI-H226 lung) | growth (NCI-H322M lung) | growth (HOP-62 NSCLC) | growth (NCI-H460 lung) | growth (HOP-92 NSCLC) | growth (NCI-H522 lung) | growth (786-0 renal) [%] | growth (DU-145 prostate) | growth (K-562 leukemia) | growth (MALME-3M melanoma) | growth (MDA-MB-231 breast) | growth (RXF 393 renal) | growth (SF-268 CNS) [%] | growth (SF-295 CNS) | growth (SF-539 CNS) | growth (UACC-257 melanoma) | growth (M14 melanoma) | growth (A549/ATCC NSCLC) | growth (COLO 205 colon)
O=C(Nc1nc(-c2ccc(Br)cc2)cs1)c1cc(-c2ccc(Br)cc2)nc2ccc(Cl)cc12 | 69.7 | 76.3% | 89.9% | 80.1% | 88.3% | 71.7% | 76.9% | 94.3 | 92.6% | 56.6% | 105% | 74.1% | 100% | 85 | 97.8% | 99.1% | 101% | 99.1% |  | 
COC(=O)C1NC(=S)N(c2ccc(Cl)cc2)C1/C=C/c1ccccc1 (configuration not stated) | 91 | 104% | 110% | 103% | 109% | 78.6% | 93.7% |  | 100% | 106% | 103% | 95% | 110% | 101 | 91% | 94.6% | 99.3% | 87.1% | 98.1% | 108%
COc1cc2nc(-c3ccc(C#N)cc3)[nH]c(=O)c2cc1OC | 104 | 91.4% | 211% | 92.8% | 105% | 127% | 104% | 61.3 | 105% |  | 263% | 94% |  | 100 | 95.9% | 101% | -1.56% (active) | 87.7% |  | 132%
ClCC1(Cn2cnc3c(Cl)nc(Cl)nc32)COC1 | 69.1 | 87.7% | 100% | 103% | 86.5% | 73.1% | 71.9% | 88.4 | 67.8% | 64.7% | 102% | 80.4% |  | 78 | 88.8% | 103% | 75.8% | 62.6% |  | 80.2%
COc1ccc(C(=O)c2cc3c(N)c(C(=O)Nc4cccc(Br)c4C)sc3nc2C)cc1 | 27.4 | 45.6% | 52.6% | 28.8% | 5.88% (active) | 13.6% | -27.4% (active) | 26.2 | 8.9% (active) | 5.28% (active) | 51.8% | 13% |  | 22.9 | 22.2% | -15.3% (active) | 59% | 7.09% (active) |  | -40% (active)
CCN1C(=O)N(CC)C2C1NN=c1s/c(=C3\C(=O)Nc4ccccc43)c(=O)n12 (configuration not stated) | 37.3 | 93.2% | 43.5% | 5.9% (active) | 9.09% (active) | -4.18% (active) | 2.21% (active) | 27.7 | 14.9% | 2.13% (active) | 19% | 25% |  | 67.1 | 8.72% (active) | -34.1% (active) | 80.4% | 20.1% |  | -25.1% (active)
CN(C)c1ccc(-c2c(C#N)c(N)n3nc(N)c(C#N)c3c2C#N)cc1 | 96.9 | 86% | 82% | 57.8% | 70.1% | 60.1% |  | 93.1 | 67.1% | 109% | 116% | 43.2% | 65.5% | 77 | 104% | 78.2% | 113% | 69.1% | 73.6% | 75.4%
CCOC(=O)c1ccc(Nc2ccnc(SCC(=O)c3ccc(C#N)cc3)n2)cc1 | 79.9 | 61.4% | 90.5% | 63.4% | 90.5% | 105% | 27% | 78.4 | 79.4% | 50.6% | 80.9% | 81.2% |  | 78 | 76.2% | 83% | 77.7% | 50.5% |  | 70.8%
CCCCCCCCCCCCCCCC(=O)OC[C@@]1(O)C[C@@]23CC[C@@H]4C(C)(C)CCC[C@@]4(C)[C@@H]2CC[C@H]1C3 | 102 | 98.3% | 114% | 106% | 98.4% | 117% | 89.3% | 27.9 | 108% | 59.3% | 112% | 96% |  | 110 | 111% | 108% | 104% | -51.8% (active) |  | 112%
O=C(O)c1ccc[n+](CC(=O)N2CCN(c3cc4c(cc3F)c(=O)c(C(=O)O)cn4C3CC3)CC2)c1 | 87.7 | 93.7% | 103% | 105% | 95.6% | 109% | -86.6% (active) | 58.9 | 96.1% |  | -34% (active) | 98.3% |  | 70.1 | 116% | 69.1% | 80.1% | 64.6% | 106% | 
COc1ccccc1OCC(=O)N1CCCCCC1 | 92.8 | 92.1% | 105% | 104% | 105% | 82.8% | 96% | 117 | 107% | 83.3% | 89.2% | 113% | 97% | 108 | 106% | 104% | 93.3% | 119% |  | 110%
CO[C@@H]1[C@H](N(C)C(=O)c2ccccc2)C[C@@H]2O[C@]1(C)n1c3ccccc3c3c4c(c5c6ccccc6n2c5c31)C(=O)NC4=O | 44.2 | 29% | 38.9% | 28.5% | 48.2% | 4.48% (active) | 21.2% |  | 50.1% | 52.4% | 38.5% | 41.7% | -37.8% (active) | 48.2 | 42.5% | 13.6% | 61.5% | 37.1% |  | 2.3% (active)
CCSc1ccc2c(c1)N(CCCN1CCN(C)CC1)c1ccccc1S2 | 74.2 | 90.5% | 73.1% | 69.8% | 9.17% (active) | 20.3% | 70.3% | 43.2 | 56.3% | -20.9% (active) | -61.6% (active) | 16.5% | 18.6% | 55.8 | 35.4% | 63.2% | -69.8% (active) | -86.9% (active) |  | -62.1% (active)
COc1ccc(-c2nc(SC(C)C)nc(NNC(N)=O)c2C#N)cc1 | 97.8 | 95.4% | 94.2% | 83.7% | 94.5% | 78% | 63.4% | 95.5 | 94.2% | 25.7% | 81.2% | 78.8% |  | 84.9 | 88.7% | 85.1% | 99.8% | 99.6% |  | 117%
CCc1c(Nc2ccc(C)cc2)[nH]c(N)nc1=S | 97 | 95.3% | 106% | 98.1% | 106% | 108% |  | 104 | 104% | 115% | 103% | 98.8% | 113% | 103 | 96.2% | 103% | 104% | 98.7% | 101% | 109%
CNC(=O)Nc1ccc(-c2nc(N3CCOCC3)nc3c2cnn3C2CCOCC2)cc1 | 17.5 | -12.4% (active) | -9.52% (active) | -11% (active) | 11.8% | -27.6% (active) | -0.372% (active) |  | 9.63% (active) | 20.1% | -37.6% (active) | 5.07% (active) | -35.3% (active) | 15.7 | -45% (active) | -24.4% (active) | -24.9% (active) | -12.1% (active) | -1.33% (active) | 5.84% (active)
